gsp agonist: qHTS for Agonist of gsp, the Etiologic Mutation Responsible for Fibrous Dysplasia/McCune-Albright Syndrome: qHTS. hit rate 0.13% among 340,000. gsp mutant cells, cAMP HTRF, 30 min. Potency, µM (top dose mostly 76.9 µM), usual class: activators; active means well fitted activation curve with a large enough effect; inconclusive means small, poorly fitted or top-dose-only effect, or another doubt; inactive means no such curve, though single readings can be large or run the other way; cell line not stated here;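 further: phosphodiesterase inhibitor Ro 20-1724 added with compounds to block cAMP breakdown; nearly all actives have a fitted effect of over 60% in size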
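Cells in DMEM/10% FBS with G418 were pretreated with compounds in DMSO plus […] (300 uM stock) for 30 min at 37C. cAMP was measured by HTRF (cAMP-d2 plus anti-cAMP antibody-K) after 30 min at room temperature.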
PTHR1 agonist: qHTS for PTHR1 Agonists: Primary Screen; Parathyroid hormone/parathyroid hormone-related peptide receptor (Homo sapiens), Q03431; HEK293 GP2 PTHR1 cells, GloSensor cAMP luminescence, 1 h; Potency, µM (series often up to 115 µM), most hits filed as activators; hit rate 0.075% among 410,000; AID 743266, 2014; further: nearly all actives have a fitted effect of over 55% in size
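HEK-293-derived GP2 cells expressing PTHR1 and a GloSensor cAMP reporter, 3,000/well, plated overnight, given luciferin plus IBMX (each 0.5 mM as added) for 1 h at 37 °C, then compound for 1 h at 37 °C. Luminescence was read after 15 min at room temperature.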
RXFP1 ag: qHTS Assay for Agonists of the Relaxin Receptor RXFP1; hit rate 0.3% among 370,000; HEK293T-RXFP1 cAMP TR-FRET, 30 min; response scale: percent of porcine relaxin response, buffer zero; AID 2676, 2010; Relaxin receptor 1 (Homo sapiens), Q9HBX9; Potency, µM (series often up to 57.5 µM), usual class: activators; further: nearly all actives have a fitted effect of over 60% in size
Target sequence (Q9HBX9 whole entry, looked up): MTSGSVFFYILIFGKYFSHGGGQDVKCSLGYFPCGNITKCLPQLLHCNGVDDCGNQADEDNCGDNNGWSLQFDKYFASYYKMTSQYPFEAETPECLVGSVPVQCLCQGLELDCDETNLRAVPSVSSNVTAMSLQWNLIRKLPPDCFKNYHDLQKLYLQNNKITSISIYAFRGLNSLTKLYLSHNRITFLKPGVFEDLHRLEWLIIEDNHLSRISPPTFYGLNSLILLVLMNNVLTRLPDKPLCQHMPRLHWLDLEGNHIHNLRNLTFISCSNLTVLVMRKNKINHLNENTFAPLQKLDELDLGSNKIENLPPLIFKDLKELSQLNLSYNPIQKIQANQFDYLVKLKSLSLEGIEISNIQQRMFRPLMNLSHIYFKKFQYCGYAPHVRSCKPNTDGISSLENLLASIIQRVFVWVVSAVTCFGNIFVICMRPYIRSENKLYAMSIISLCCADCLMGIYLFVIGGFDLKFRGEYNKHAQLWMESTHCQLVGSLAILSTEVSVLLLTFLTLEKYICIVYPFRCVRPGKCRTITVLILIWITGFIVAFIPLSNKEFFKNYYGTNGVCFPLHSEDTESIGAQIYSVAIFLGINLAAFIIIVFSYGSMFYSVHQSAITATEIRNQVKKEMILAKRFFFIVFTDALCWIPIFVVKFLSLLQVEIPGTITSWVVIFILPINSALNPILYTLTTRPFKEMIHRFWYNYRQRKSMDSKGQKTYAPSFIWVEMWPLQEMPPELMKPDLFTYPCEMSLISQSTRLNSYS
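Agonist response is measured as cAMP accumulation in an RXFP1-transfected HEK293T line under PDE4 inhibition. Values are scaled between buffer-only and 29 nM porcine relaxin, and EC50s come from standard Hill equation fits.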
gsp antag: qHTS for Antagonists of gsp, the Etiologic Mutation Responsible for Fibrous Dysplasia/McCune-Albright Syndrome: qHTS; hit rate 0.4% among 340,000; AID 624288, 2012; gsp-mutant cells, cAMP HTRF, 30 min; Potency, µM (highest dose often 76.9 µM), most hits filed as inhibitors; calls by dose curve; cell line not stated here;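 further: intracellular cAMP measured with PDE inhibitor Ro 20-1724 present during compound exposure; nearly all actives have a fitted effect of over 65% in size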
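HTRF cAMP measurement after 30 min RT detection following 30 min, 37C compound treatment alongside […] (added as 300 uM solution) in G418-selected cells seeded at 2000/well and grown 16–24 h.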
RXFP1 antagonist: qHTS Assay for Antagonists of the Relaxin Receptor RXFP1; activity change, negative = inhibition, % at 57.5 µM; HEK293-RXFP1, relaxin-stimulated cAMP HTRF, 30 min; hits give low values; hit rate 0.59% among 350,000; Relaxin receptor 1 (Homo sapiens), Q9HBX9; AID 1259400, 2018;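 active means activity change of -60% or lower, but not beyond a set lower limit; inconclusive means change between -60% and -40%, or beyond the set limit; inactive means change above -40%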
Large screens that a line does not name were inactive. This is a sample that favours compounds with a hit; in the whole collection about 1% have one here. Unless noted, the call rests on the fitted dose curve; in most records, active means well fitted curve in the direction sought with a large enough effect; inconclusive means small, poorly fitted or top-dose-only effect, or another doubt; inactive means no such curve, though single readings can be large; an effect the other way counts as inactive or inconclusive.

O=C1/C(=C/c2ccncc2)SC(=S)N1Cc1ccccc1	RXFP1 antagonist -99
COCCCn1c(SCC(=O)OC2CCCCC2)nnc1-c1ccco1	none
O=C(CCCN1C(=O)/C(=C/c2cccs2)SC1=S)Nc1cccc(C(=O)O)c1	none
CCOc1ccccc1NC(=O)c1nn(-c2ccc(C)cc2)c(=O)n(C)c1=O	none (no result: gsp agonist, gsp antag)
Cc1ccc(NC(=O)COc2ccccc2C(N)=O)cc1S(=O)(=O)N1CCCCCC1	gsp agonist inconclusive, gsp antag 35µM
Cc1ccc(C)n1-c1ccc(C(=O)NN)cc1	RXFP1 antagonist -71
COc1ccc(CNC(=O)Cc2nn(C)c(=O)c3ccccc23)cc1	none
Cc1ccc(-c2nnc(N3CCN(C(=O)c4cccs4)CC3)c3ccccc23)cc1	gsp antag 45µM
CCc1ccc(Nc2n[n+](-c3ccccc3)c(-c3c(Cl)cccc3Cl)s2)cc1	gsp antag 32µM (no result: gsp agonist, RXFP1 antagonist)
CCCN1C(=O)/C(=C/c2ccncc2)SC1=S	none
CCn1c(=O)cc(OCC(=O)N(C)c2cc(Cl)ccc2C)c2ccccc21	none (no result: gsp agonist, gsp antag, RXFP1 antagonist)
CS(=O)(=O)c1ccccc1-c1nnc(NC(=O)c2cccc(N3C(=O)CCC3=O)c2)o1	RXFP1 antagonist -76
O=C(CN1C(=O)C2CCCCC2C1=O)Nc1ccccc1N1CCCC1 (centres undefined)	RXFP1 antagonist -99
CCOC(=O)c1ccc(NC(=O)c2ccc3c(c2)C(=O)N(CC2CCCO2)C3=O)cc1 (centres undefined)	gsp antag 32µM
COc1cc2ncc3c(-c4ccccc4)nn(CC(=O)NC4CCCCC4)c3c2cc1OC	none (no result: gsp agonist, gsp antag)
CCCCCCCC/C=C/C(=O)O	none (no result: gsp agonist, PTHR1 agonist, RXFP1 ag, gsp antag)
Cc1cccc(C(=O)Nc2nc3c(s2)CCCC3)c1	RXFP1 antagonist -87 (no result: gsp agonist, gsp antag)
CC(NC(=O)/C(C#N)=C/c1ccc(Cl)c([N+](=O)[O-])c1)c1ccccc1 (centres undefined)	RXFP1 antagonist -104
CCC(=O)c1ccc(OC(=O)Cc2ccc(OC)cc2)cc1	RXFP1 antagonist -113
CCN(CC)C(=O)C1CN2CCc3cc(OC)c(OC)cc3C2CC1OC(C)=O (centres undefined)	none (no result: gsp agonist, PTHR1 agonist, RXFP1 ag, gsp antag)
CN(c1ccccc1)c1ccc(/C=C/[N+](=O)[O-])cc1	RXFP1 antagonist -108
CN(C)c1ccc(/C=C/c2ccc3ccccc3[n+]2C)cc1	gsp antag inconclusive, RXFP1 antagonist -92
Cc1ccc(C(C)C)c(OCC(=O)NCC(c2cccs2)N2CCOCC2)c1 (centres undefined)	gsp antag 35µM
CC(Oc1ccccc1)C(=O)NC1CCCCCCC1 (centres undefined)	none
O=C(NC(=S)Nn1cnc2c(cnn2-c2ccccc2)c1=O)c1ccc(Oc2ccccc2)cc1	none (no result: RXFP1 antagonist)
CC(C)(C)c1ccc(C(=O)Nc2sc3c(c2C#N)CCC(C(C)(C)C)C3)cc1 (centres undefined)	none (no result: gsp agonist, gsp antag, RXFP1 antagonist)
Cn1nc(CC(=O)NCc2ccc(C(F)(F)F)cc2)c2ccccc2c1=O	gsp antag 13µM
O=c1nc2ccccn2c2ccc(S(=O)(=O)N3CCCCC3)cc12	RXFP1 ag 20µM
Cc1cccc(N2CCN(C(=O)c3c(C)oc4ncnc(N5CCOCC5)c34)CC2)c1C	none (no result: gsp agonist, gsp antag)
COc1cccc(-c2ccc(C#N)c(SCC(=O)NCc3ccco3)n2)c1	gsp agonist inconclusive, RXFP1 ag 35µM
O=C(CCCCCNc1nc(=S)[nH]c2ccccc12)NCCc1ccc(Cl)cc1	RXFP1 antagonist -65
COc1ccc(C2c3ccsc3CCN2C(=O)NC(C)(C)C)cc1 (centres undefined)	gsp antag 32µM
COc1ccc(NC(=O)Cn2c(=O)n(Cc3ccccc3)c(=O)c3oc4ccccc4c32)cc1Cl	none (no result: gsp agonist, gsp antag)
Cn1c(C(=O)Nc2cccc(Cl)c2)cc2c(=O)n(C)c3ccccc3c21	RXFP1 ag inconclusive (no result: gsp agonist, gsp antag, RXFP1 antagonist)
O=C(NC1CCCCC1)c1sc(=S)n2c1[nH]c(=O)c1ccccc12	gsp antag 45µM
COc1cccc(/C=N/NC(=O)Cn2cnc3c2c(=O)n(C)c(=O)n3C)c1OC	RXFP1 ag 18µM
Cc1cc(-c2ccc(C)c(S(=O)(=O)Nc3cccc(C)n3)c2)on1	none (no result: gsp agonist, gsp antag)
COc1ccc(-n2c(=S)[nH]c3cc(C(=O)NCc4cccnc4)ccc3c2=O)c(OC)c1	RXFP1 antagonist -71
Cc1nn(-c2ccc(N3CCCC3)nn2)c(C)c1CCC(=O)N1CCN(c2ccccc2)CC1	none (no result: gsp agonist, gsp antag)
COC(=O)Cc1ccc(NC(=O)c2ccc3c(c2)C(=O)N(Cc2cccnc2)C3=O)cc1	none
CC(C)C(=O)OCc1cccc(OC(=O)[C@@H]2N3C(=O)[C@@H](NC(=O)Cc4ccccc4)[C@H]3SC2(C)C)c1	none (no result: gsp agonist, PTHR1 agonist, RXFP1 ag, gsp antag)
c1ccc(OCCn2c(-c3ccco3)nc3ccccc32)cc1	none
O=C(NCCCCc1ccccc1)c1nn(-c2ccccc2F)nc1CO	RXFP1 antagonist -66 (no result: gsp agonist, gsp antag)
CC(C)S(=O)(=O)c1oc(-c2ccc(F)cc2)nc1S(=O)(=O)c1ccccc1	RXFP1 antagonist -106 (no result: gsp agonist, gsp antag)
CN1C(=O)c2ccccc2Sc2ccc(NC(=O)c3ccccc3F)cc21	none (no result: gsp agonist, gsp antag)
CSc1ccc(CCNC(=O)CCc2nnc3ccc(NCCCN4CCCC4=O)nn23)cc1	gsp agonist inconclusive, RXFP1 ag inconclusive, RXFP1 antagonist -70
Cn1sc(NC(=O)c2ccc(Cl)cc2)nc1=O	none
Cn1cccc1C(=O)NC(=O)COC(=O)c1ccc(S(C)(=O)=O)c([N+](=O)[O-])c1	RXFP1 antagonist inconclusive (no result: RXFP1 ag)
CN(C)c1ccc(-n2cccc2/C=C/[N+](=O)[O-])cc1	RXFP1 antagonist -83
CCCN1CCN(CCNC(=O)Nc2cc(C)ccc2C)CC1	none
O=[N+]([O-])c1cnc(Sc2ccncn2)s1	none
COc1ccc2nc(SCc3ncc(C)c(OC)c3C)[nH]c2c1	none (no result: gsp agonist, PTHR1 agonist, RXFP1 ag, gsp antag)
C[C@@H](NC(=O)/C(C#N)=C/c1ccc(O)c(O)c1)c1ccccc1	none (no result: gsp agonist, RXFP1 antagonist)
Cc1cc(C)cc(-n2nnc(-c3nc(-c4ccccc4F)no3)c2C)c1	none (no result: gsp agonist, gsp antag)
COc1ccccc1CC1S/C(=N/N=C/c2ccco2)NC1=O (centres undefined)	gsp antag 28µM
CCOc1ccc(OCCn2c(=S)[nH]c3ccccc32)cc1	RXFP1 antagonist -63

Bioassay records (PubChem)
